# Laboratory results as given in PubChem BioAssay (NCI).
# The panel holds about 83,000 compounds, 20% with a hit somewhere; the sample as a whole holds those more often.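 Activity criterion: percent growth below 10, measured after cells in 96-well plates were exposed to a single compound concentration for 48 hours.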 A number with no mark means an inactive call. Active and inactive are the calls of the source.
# Tested on: SK-MEL-2 melanoma
# Experiment: NCI-60 one-dose screen, 48 h (100 = growth as untreated, 0 = no growth, -100 = all killed)
# Details: 10 µM unless noted
row,Compound,growth
1,O=C1C(Br)=CC2C1C1C3CCC3C2(Br)C12OCCO2 (stereo unspecified),21.7%
2,Oc1ccc(Br)cc1/C=N/NC(=S)NC12CC3CC(CC(C3)C1)C2,48.2%
3,Cc1ccc([C@@H]2C[C@H](O)Cc3ccccc3N2)s1,141%
4,CCCCCCC(C)N(CC(C)(C)O)C(=O)c1ccc([N+](=O)[O-])cc1 (stereo unspecified),89.7%
5,CC[n+]1c(C)ccc2cc(C)ccc21,106%
6,CCN(CC)CCCNc1c2ccc(Cl)cc2nc2ccc(OC)cc12,-3.63% (active)
7,O=C(NCCNCCO)c1cc([N+](=O)[O-])cc([N+](=O)[O-])c1O,117%
8,COC1=C(OC)C(=O)c2ccccc2C1=O,107%
9,O=C(/C=C\c1ccc(NCc2ccc(C(=O)O)cc2)cc1)CCl,97%
10,O=C(/C(Br)=C/c1ccccc1)c1ccccc1,15.2%
11,CC1Cc2cc(F)ccc2-n2cccc21 (stereo unspecified),104%
12,Oc1ccc(CN(Cc2ccc(C(F)(F)F)cc2)Cc2ccc(O)c3ncccc23)c2cccnc12,24.5%
13,CNc1ccc(Nc2ccc(S(=O)(=O)O)cc2)c2c1C(=O)c1ccccc1C2=O,130%
14,CC(=O)Nc1ccc(C(=O)/C=C/c2ccc(N(C)C)cc2)cc1,95.7%
15,Cc1sc(NC(=O)c2ccc(C(C)(C)C)cc2)c(C(=O)O)c1C,103%
16,O=C(CBr)OCc1ccc([N+](=O)[O-])o1,97.9%
17,CCCCN(CCC)CCCCCCCCCCN1CCCc2ccccc21,92.3%
18,C=C(C)[C@@H]1CC[C@]2(COC(=O)c3ccccc3C(=O)O)CC[C@]3(C)[C@H](CC[C@@H]4[C@@]5(C)CCCNC(C)(C)[C@@H]5CC[C@]43C)[C@@H]12,94.4%
19,COc1ccc(/C=C/C(=O)/C=C/c2cc3ccccc3[nH]c2=O)cc1,95.9%
20,CCCCCC(=C/c1ccccc1)/C=N/N=C(N)N,-55.7% (active)
21,CC([C@H]1CC=C2C3CCC4=C[C@@H](N(C)C)CC[C@]4(C)C3CC[C@@]21C)N(C)C (stereo partly specified),90.8%
22,C=CN(C)S(C)(=O)=O,-8.09% (active)

# Tested on: EKVX NSCLC
# Experiment: as above
# Details: 10 µM
row,Compound,growth
1,O=c1[nH]c(=S)[nH]c(O)c1/C=C1\C=Nc2ccccc21,75.1%
2,Cc1ccc(C(=O)NN)cc1,97.1%
3,Cn1c2c(cc(S(=O)(=O)c3ccccc3)c1=O)CCc1c-2cnn1-c1ccc(Cl)cc1,5.95% (active)
4,CCCCCN1CCN(C(CC(=O)c2ccccc2)C(=O)c2ccccc2)CC1 (stereo unspecified),110%
5,Cc1ccc([C@@H]2C[C@H](O)Cc3ccccc3N2)s1,97.6%
6,CC[n+]1c(C)ccc2cc(C)ccc21,72.6%
7,COC1=C(OC)C(=O)c2ccccc2C1=O,97.8%
8,O=C(/C(Br)=C/c1ccccc1)c1ccccc1,109%
9,CC1Cc2cc(F)ccc2-n2cccc21 (stereo unspecified),107%
10,Oc1ccc(CN(Cc2ccc(C(F)(F)F)cc2)Cc2ccc(O)c3ncccc23)c2cccnc12,19%
11,Cc1sc(NC(=O)c2ccc(C(C)(C)C)cc2)c(C(=O)O)c1C,51.1%
12,O=C(CBr)OCc1ccc([N+](=O)[O-])o1,124%
13,CCCCN(CCC)CCCCCCCCCCN1CCCc2ccccc21,64.3%
14,C=C(C)[C@@H]1CC[C@]2(COC(=O)c3ccccc3C(=O)O)CC[C@]3(C)[C@H](CC[C@@H]4[C@@]5(C)CCCNC(C)(C)[C@@H]5CC[C@]43C)[C@@H]12,78.6%
15,CCCCCC(=C/c1ccccc1)/C=N/N=C(N)N,46.1%
16,CC([C@H]1CC=C2C3CCC4=C[C@@H](N(C)C)CC[C@]4(C)C3CC[C@@]21C)N(C)C (stereo partly specified),-38.8% (active)

# Tested on: SN12C renal
# Experiment: as above
# Details: 10 µM unless noted
row,Compound,growth
1,CC(=O)OC1/C=C\CC/C=C\C1 (stereo unspecified),95.8%
2,CCCCCCCCC1OC1CCCCCCCC(=O)O (stereo unspecified),94.5%
3,CCOC1=C(Cl)C(=O)C(OCC)=C(Cl)C1=O,98.8%
4,O=C1C(=O)c2ccccc2C(O)=C1CCCc1ccc(Oc2ccccc2)cc1,77.8%
5,CCN(CC)CCCC(C)Nc1c(C)cnc2cc(Cl)c(C)cc12 (stereo unspecified),94.5%
6,Oc1ccc([S+](c2ccc(O)cc2)c2ccc(O)cc2)cc1,95.2%
7,S=C(N/N=C/c1cc(Cl)cc(Cl)c1)NC12CC3CC(CC(C3)C1)C2,88.6%
8,CC(=O)c1ccc2c(c1)c1ccccc1n2C,92.1%
9,CC1(C)NC(=S)NC1=O,105%
10,O=C(NC1CCN(Cc2ccccc2)CC1)c1cc(-c2cccnc2)nc2ccc(Cl)cc12,63.1%
11,O=C(O)CS(=O)c1ccc(Cl)cc1 (stereo unspecified),104%
12,Cc1ccc(S(=O)(=O)NC(CCC(=O)Nc2ccccc2)C(=O)Nc2ccccc2)cc1 (stereo unspecified),3.91% (active)
13,COc1ccc(/C=C2\CCCC3=C2N=C2SC=NN2C3c2ccc(OC)c(OC)c2)cc1OC (stereo unspecified),40.7%
14,O=C1C(Br)=CC2C1C1C3CCC3C2(Br)C12OCCO2 (stereo unspecified),41.8%
15,Oc1ccc(Br)cc1/C=N/NC(=S)NC12CC3CC(CC(C3)C1)C2,20.1%
16,CCCCCCC(C)N(CC(C)(C)O)C(=O)c1ccc([N+](=O)[O-])cc1 (stereo unspecified),104%
17,CC[n+]1c(C)ccc2cc(C)ccc21,96.8%
18,CCN(CC)CCCNc1c2ccc(Cl)cc2nc2ccc(OC)cc12,10.7%
19,O=C(NCCNCCO)c1cc([N+](=O)[O-])cc([N+](=O)[O-])c1O,96.1%
20,COC1=C(OC)C(=O)c2ccccc2C1=O,108%
21,O=C(/C=C\c1ccc(NCc2ccc(C(=O)O)cc2)cc1)CCl,79.7%
22,CNc1ccc(Nc2ccc(S(=O)(=O)O)cc2)c2c1C(=O)c1ccccc1C2=O,92.8%
23,CC(=O)Nc1ccc(C(=O)/C=C/c2ccc(N(C)C)cc2)cc1,98.2%
24,O=C(CBr)OCc1ccc([N+](=O)[O-])o1,98.8%
25,C=C(C)[C@@H]1CC[C@]2(COC(=O)c3ccccc3C(=O)O)CC[C@]3(C)[C@H](CC[C@@H]4[C@@]5(C)CCCNC(C)(C)[C@@H]5CC[C@]43C)[C@@H]12,59.3%
26,COc1ccc(/C=C/C(=O)/C=C/c2cc3ccccc3[nH]c2=O)cc1,66.5%
27,CC([C@H]1CC=C2C3CCC4=C[C@@H](N(C)C)CC[C@]4(C)C3CC[C@@]21C)N(C)C (stereo partly specified),21.5%
28,C=CN(C)S(C)(=O)=O,42.5%
